Assay [1] concerns Saccharomyces cerevisiae BY4741 SeMeCo community. The experiment in a line: z-score of prototroph abundance vs DMSO median; higher = larger share of this subpopulation than in DMSO controls. The note with it: 10 µM; 24 h; SM minimal medium; subpopulation (auxotrophy): Prototroph. The method, boiled down: (§1)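 Scoring was based on each subpopulation's abundance, expressed as a z-score against the vehicle-well median. A Saccharomyces cerevisiae BY4741 community with four plasmids, each restoring one auxotrophy and encoding a distinct fluorescent protein, was pre-grown overnight to OD600 1.0, diluted to 0.3, and added at 70 µl to 384-well plates acoustically predosed with library drugs (10 µM final). It then grew 24 h in minimal SM medium before paraformaldehyde fixation and automated confocal microscopy, with single-auxotroph fluorescent strains setting thresholds and autofluorescence correction.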

Assay [2] has the same test system. The experiment in a line: z-score of subpopulation abundance vs DMSO median, subpopulation auxotrophic for L; higher = larger share of this subpopulation than in DMSO controls. The note with it: 10 µM; 24 h; SM minimal medium; subpopulation (auxotrophy): L. The method, boiled down:
as §1

The test system is the same in assay [3]. The experiment in a line: z-score of subpopulation abundance vs DMSO median, subpopulation auxotrophic for U; higher = larger share of this subpopulation than in DMSO controls. Particulars: 10 µM; 24 h; SM minimal medium; subpopulation (auxotrophy): U. In a few lines: as §1
The test system is the same in assay [4]. Put plainly: z-score of subpopulation abundance vs DMSO median, subpopulation auxotrophic for H; higher = larger share of this subpopulation than in DMSO controls. The note with it: 10 µM; 24 h; SM minimal medium; subpopulation (auxotrophy): H. In a few lines:
as §1

The test system is the same in assay [5]. The experiment in a line: z-score of subpopulation abundance vs DMSO median, subpopulation auxotrophic for LU; higher = larger share of this subpopulation than in DMSO controls. Particulars: 10 µM; 24 h; SM minimal medium; subpopulation (auxotrophy): LU. In a few lines:
as §1

Assay [6] has the same test system. Put plainly: z-score of subpopulation abundance vs DMSO median, subpopulation auxotrophic for HU; higher = larger share of this subpopulation than in DMSO controls. The note with it: 10 µM; 24 h; SM minimal medium; subpopulation (auxotrophy): HU. In a few lines:
as §1

Assay [7] shares this test system. Put plainly: z-score of subpopulation abundance vs DMSO median, subpopulation auxotrophic for UM; higher = larger share of this subpopulation than in DMSO controls. The note with it: 10 µM; 24 h; SM minimal medium; subpopulation (auxotrophy): UM. In a few lines: as §1
Assay [8] has the same test system. The experiment in a line: z-score of subpopulation abundance vs DMSO median, subpopulation auxotrophic for HL; higher = larger share of this subpopulation than in DMSO controls. Particulars: 10 µM; 24 h; SM minimal medium; subpopulation (auxotrophy): HL. In a few lines:
as §1

For assay [9] the test system is unchanged. The experiment in a line: z-score of subpopulation abundance vs DMSO median, subpopulation auxotrophic for HLM; higher = larger share of this subpopulation than in DMSO controls. The note with it: 10 µM; 24 h; SM minimal medium; subpopulation (auxotrophy): HLM. The method, boiled down:
as §1

For assay [10] the test system is unchanged. Put plainly: z-score of subpopulation abundance vs DMSO median, subpopulation auxotrophic for HUM; higher = larger share of this subpopulation than in DMSO controls. Particulars: 10 µM; 24 h; SM minimal medium; subpopulation (auxotrophy): HUM. In a few lines: as §1
The test system is the same in assay [11]. Put plainly: z-score of subpopulation abundance vs DMSO median, subpopulation auxotrophic for HLUM; higher = larger share of this subpopulation than in DMSO controls. Particulars: 10 µM; 24 h; SM minimal medium; subpopulation (auxotrophy): HLUM. In a few lines:
as §1

Assay [12] shares this test system. The experiment in a line: mean cell size (pixel area) (pixels); higher = larger cells. The note with it: 10 µM; 24 h; SM minimal medium. In a few lines: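 For 24 h, 70 µl of yeast culture diluted to OD600 = 0.3 from an overnight preculture at OD600 = 1.0 was kept in SM medium in 384-well plates acoustically predosed with drug, final 10 µM. The strain was Saccharomyces cerevisiae BY4741 forming a fluorescent community of four plasmids, each complementing one auxotrophy and carrying a fluorescent marker. Automated confocal microscopy of paraformaldehyde-fixed cells, analysed in Harmony, provided mean cell pixel area per well, which was averaged over 3 replicates. Same SeMeCo high-content imaging drug screen: Selleck FDA-approved drugs at 10 µM, 24 h in SM medium, 384-well plates, 3 replicates.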

Assay [13] has the same test system. Put plainly: z-score of subpopulation abundance vs DMSO median, subpopulation auxotrophic for LM; higher = larger share of this subpopulation than in DMSO controls. Particulars: 10 µM; 24 h; SM minimal medium; subpopulation (auxotrophy): LM. In a few lines:
as §1

Assay [14] has the same test system. Put plainly: z-score of subpopulation abundance vs DMSO median, subpopulation auxotrophic for HM; higher = larger share of this subpopulation than in DMSO controls. The note with it: 10 µM; 24 h; SM minimal medium; subpopulation (auxotrophy): HM. The method, boiled down: as §1
The test system is the same in assay [15]. The experiment in a line: z-score of subpopulation abundance vs DMSO median, subpopulation auxotrophic for LUM; higher = larger share of this subpopulation than in DMSO controls. Particulars: 10 µM; 24 h; SM minimal medium; subpopulation (auxotrophy): LUM. The method, boiled down:
as §1

Counter-ions that a name gives are not always drawn. ± gives the standard deviation of the averaged measurements.

In the case of `Cc1c(C)c2c(c(C)c1O)CCC(C)(CCCC(C)CCCC(C)CCCC(C)C)O2` (stereo not drawn) [Vitamin E], the “z-score of prototroph abundance” value in assay [1] was 0.82. In addition, the “z-score of subpopulation abundance” value in assay [2] is -0.8; in [3], 0.13; in assay [4], -0.89; in [5], -0.31; in assay [6], 0.51; in assay [7] it was -0.04. Besides, the “z-score of subpopulation abundance” value in [8] is -1.01; in [9] it was -1.72; in [10] it was -0.31; in assay [11] it was -1.29.

Regarding `CC(C)[C@H](N)C(=O)OCC(CO)OCn1cnc2c(=O)[nH]c(N)nc21` (stereo partly drawn) [Valganciclovir HCl], the mean cell size in assay [12] came out at 12.7 ± 0.14. Besides, the “z-score of prototroph abundance” value in assay [1] turned out to be 0.56. The “z-score of subpopulation abundance” value in assay [2] was 0.28; in assay [3] it was -0.54; in assay [4], 0.09; in [5] it was -0.94; in assay [13], -0.45; in assay [14], -0.64. Further, the “z-score of subpopulation abundance” value in assay [8] is -0.43; in assay [9], 0.99; in assay [10], -0.56; in assay [15], 0.07; in assay [11], -0.35.

As for `COc1ccc(C2CNC(=O)C2)cc1OC1CCCC1` (stereo not drawn) [Rolipram], the mean cell size in assay [12] was 12.4 ± 0.3. In addition, the “z-score of prototroph abundance” value in [1] amounted to 0.66. In addition, the “z-score of subpopulation abundance” value in [2] was -0.37; in [3] it was -0.09; in [4] it was -0.68; in [13], 0.28; in assay [14] it was -0.73; in assay [7] it was -0.35. Also, the “z-score of subpopulation abundance” value was -0.38 in assay [8], -0.22 in assay [10], -0.59 in assay [15] and -0.71 in [11].

On to `CN(C)[C@@H]1C(O)=C(C(N)=O)C(=O)[C@@]2(O)C(O)=C3C(=O)c4c(O)ccc(Cl)c4[C@@](C)(O)[C@H]3C[C@@H]12` [Chlortetracycline HCl], for which, in assay [12], the mean cell size stood at 12.4 ± 0.2.

As to `CCN1CCCC1CNC(=O)c1cc(S(N)(=O)=O)ccc1OC` (stereo not drawn) [Sulpiride], the mean cell size in assay [12] came to 12.54 ± 0.037. In assay [1], the “z-score of prototroph abundance” value came to 0.51. The “z-score of subpopulation abundance” value in assay [2] was 0.31; in [3], -0.56; in assay [4], -0.37; in assay [5], -0.37; in assay [6], -0.14; in assay [7], -0.33. The “z-score of subpopulation abundance” value worked out at 0.14 in assay [9], 0.04 in assay [15] and 0.02 in assay [11].

In turn, `C[C@@H](O)[C@H]1C(=O)N2C(C(=O)O)=C(S[C@@H]3CN[C@H](CNS(N)(=O)=O)C3)[C@H](C)[C@H]12` [Doripenem Hydrate] gave a mean cell size in [12] of 12.38 ± 0.092. Besides, the “z-score of subpopulation abundance” value in assay [2] is 0.82; in assay [3], 0.2; in assay [4] it was -0.3; in assay [5], 0.22; in assay [13] it was -0.44; in assay [6], -0.19. Further, the “z-score of subpopulation abundance” value was -0.42 in assay [7]; -0.25 in assay [8]; -0.78 in assay [9]; -0.2 in [15]; -1.04 in [11].

Compound `CC(=O)OCC1=C(C(=O)O)N2C(=O)[C@@H](NC(=O)CSC(=NC(C)C)NC(C)C)[C@H]2SC1` [Cefathiamidine] came in with a mean cell size in assay [12] of 12.3 ± 0.14.

As for `O=c1[nH]c2ccccc2n1CCN1CCN(c2cccc(C(F)(F)F)c2)CC1` [Flibanserin], the mean cell size in assay [12] was found to be 12.25 ± 0.046. Also, the “z-score of prototroph abundance” value in [1] is 0.65. The “z-score of subpopulation abundance” value was -0.73 in assay [2]; 0.4 in [3]; -0.96 in assay [4]; -0.2 in assay [5]; -0.37 in [13]; -0.79 in [14]. The “z-score of subpopulation abundance” value in assay [6] is -0.17; in assay [8], -0.75; in assay [10], -0.15; in assay [15], -0.43; in assay [11], -0.98.

`C[C@H]1c2cccc(O)c2C(=O)C2=C(O)[C@]3(O)C(=O)C(C(N)=O)=C(O)[C@@H](N(C)C)[C@@H]3[C@@H](O)[C@@H]21` [Doxycycline] showed a mean cell size in assay [12] of 12.1 ± 0.32.

In assay [12], `CN(C)c1cc(NC(=O)CNC(C)(C)C)c(O)c2c1C[C@H]1C[C@H]3[C@H](N(C)C)C(O)=C(C(N)=O)C(=O)[C@@]3(O)C(O)=C1C2=O` [Tigecycline] yielded a mean cell size of 12.8 ± 0.2.

As to `COc1ccc([C@H]2CNC(=O)C2)cc1OC1CCCC1` [S- (+)-Rolipram], in [12], the mean cell size is 12.43 ± 0.11.

As to `CCCCCCCCCC(=O)CC(O)S(=O)(=O)O` (stereo not drawn) [Sodium Houttuyfonate], the mean cell size in assay [12] worked out at 12.02 ± 0.032.

In turn, `C=CC1=C(C(=O)O)N2C(=O)[C@@H](NC(=O)/C(=N\O)c3csc(N)n3)[C@H]2SC1` [Cefdinir] came in with a mean cell size in assay [12] of 12.48 ± 0.068.

`CO[C@H]1/C=C/O[C@@]2(C)Oc3c(C)c(O)c4c(c3C2=O)C2=NC3(CCN(CC(C)C)CC3)NC2=C(NC(=O)/C(C)=C\C=C\[C@H](C)[C@H](O)[C@@H](C)[C@@H](O)[C@@H](C)[C@H](OC(C)=O)[C@@H]1C)C4=O` [Rifabutin] came in with a mean cell size in [12] of 12.6 ± 0.21.

With `CC(=O)[C@@]1(O)CC[C@H]2[C@@H]3CCC4=CC(=O)CCC4=C3[C@@H](c3ccc(N(C)C)cc3)C[C@@]21C` [Ulipristal], the mean cell size in assay [12] was determined as 12.3 ± 0.16.

In the case of `C[C@@H]1NC(=O)[C@@H](N)CNC(=O)[C@H](C2CCNC(=N)N2)NC(=O)/C(=C/NC(N)=O)NC(=O)[C@H](CNC(=O)CC(N)CCCN)NC1=O.N=C1NCC[C@H]([C@@H]2NC(=O)/C(=C/NC(N)=O)NC(=O)[C@H](CNC(=O)C[C@@H](N)CCCN)NC(=O)[C@H](CO)NC(=O)[C@@H](N)CNC2=O)N1` [Capreomycin Sulfate], the mean cell size in assay [12] worked out at 12.1 ± 0.22.

For `CO[C@@H]1[C@@H](O[C@@H]2O[C@H](C)[C@@H](O[C@H]3C[C@@](C)(O)[C@@H](OC(=O)CC(C)C)[C@H](C)O3)[C@H](N(C)C)[C@H]2O)[C@@H](CC=O)C[C@@H](C)[C@@H](O)/C=C/C=C/C[C@@H](C)OC(=O)C[C@H]1O` [Kitasamycin], the mean cell size in assay [12] was found to be 12.32 ± 0.037.

(Values after the supplement of paper PMC8975748.)
